Records with an inconclusive call do not appear. Active and inactive are the calls of the source. The calls were made as follows, unless noted: active = hit-call score of the fitted dose curve at least 0.9, where 1 is the maximum; inactive = score below 0.9.

A short description of assay [1]: CCTE_Mundy_HCI_Cortical_NOG_NeuriteLength: CCTE's Neurite Outgrowth Assay in rat cortical cells for Neurite Length, Mundy Lab (AID 2284213). An outline of the steps:
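Neurite length was read by high-content imaging of βIII-tubulin-labelled neurites in rat primary cortical cultures. Activity was fitted relative to DMSO.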

Assay [2] can be described thus: CCTE_Mundy_HCI_Cortical_Synap_Neur_Matur_NeuriteLength: CCTE's Synaptogenesis and Neurite Maturation Assay in rat cortical cells for Neurite Length, Mundy Lab (AID 2284214). Put shortly: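 Rat cortical neurons, AraC at DIV 5; compound + media change DIV 7, end DIV 12 (288.33 h). Fix, MAP2/synaptophysin/Hoechst immunostain, automated HCI of neurite length vs DMSO.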

The nature of assay [3]: CCTE_Mundy_HCI_Cortical_Synap_Neur_Matur_SynapseCount: CCTE's Synaptogenesis and Neurite Maturation Assay in rat cortical cells for Synapse Count, Mundy Lab (AID 2284218). Put shortly: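 Primary rat cortical culture; AraC DIV 5 to arrest glia; compound + media change DIV 7; terminated DIV 12. PFA/Hoechst fix, anti-MAP2 + anti-synaptophysin immunostain; HCI synapse count/neuron; DMSO = baseline.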

The nature of assay [4]: CCTE_Mundy_HCI_Cortical_Synap_Neur_Matur_NeuriteCount: CCTE's Synaptogenesis and Neurite Maturation Assay in rat cortical cells for Neurite Count, Mundy Lab (AID 2284222).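 Also: exposure from day 7 to day 12 in vitro with readout at day 12.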 An outline of the steps:
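Primary rat cortical cells were plated, treated with AraC at DIV 5, then exposed to chemicals from DIV 7 through DIV 12. After fixation and immunostaining for MAP2 and synaptophysin, imaging quantified neurites, with DMSO as the negative control.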

Assay [5] in a line: CCTE_Mundy_HCI_Cortical_Synap_Neur_Matur_CellBodySpotCount: CCTE's Synaptogenesis and Neurite Maturation Assay in rat cortical cells for Cell Body Spot Count, Mundy Lab (AID 2284223). Put shortly:
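High-content imaging counts synaptophysin puncta on neuronal cell bodies per neuron after MAP2/synaptophysin immunostaining. Rat primary cortical cells, glia arrested with AraC at DIV 5, were exposed DIV 7–12; signal decrease measured against DMSO.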

Assay [6] can be described thus: CCTE_Mundy_HCI_hNP1_Pro_ResponderAvgInten: CCTE's Proliferation Assay in human neuroprogenitor cells, Mundy Lab (AID 2284224; active = hit-call score of the fitted dose curve at least 0.9, where 1 is the maximum). An outline of the steps: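 Proliferation was scored as BrdU labelling intensity in human neural progenitors derived from WA09 embryonic cells, measured 26.25 hours after chemical dosing. Activity was fitted relative to DMSO.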
Assay [7] can be described thus: UKN2_HCS_IMR90_cell_viability: Viability Assessment in the University of Konstanz (UKN) Leist Lab Neural Crest Cell Migration Assay in human induced IMR90 Pluripotent Stem Cells (UKN2) (AID 2284233).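 Also: viability of neural crest cells differentiated from IMR90 iPSC measured by calcein-AM fluorescence imaging; cells exposed to compound for 24 h after a 24 h migration phase.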 Put shortly: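 Human IMR90-derived neural crest cells were allowed to migrate for 24 h into a cell-free zone, then exposed to test chemicals for 24 h. Calcein-AM and Hoechst staining with high-content imaging gave viability, analysed against DMSO baseline.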

Assay [8] can be described thus: CCTE_Mundy_HCI_Cortical_NOG_NeuronCount: CCTE's Neurite Outgrowth Assay in rat cortical cells for Neuron Count, Mundy Lab (AID 2284236; active = hit-call score of the fitted dose curve at least 0.9, where 1 is the maximum;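 also: neurons counted by imaging betaIII-tubulin and Hoechst stained cortical cells; cells exposed to compound for about 48 hours before fixation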). Put shortly:
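Read-out: neuron number by high-content imaging of betaIII-tubulin (Alexa Fluor-488) and Hoechst-labelled rat primary cortical cells.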

A short description of assay [9]: CCTE_Mundy_HCI_Cortical_NOG_BPCount: CCTE's Neurite Outgrowth Assay in rat cortical cells for Branch Point Count, Mundy Lab (AID 2284237). An outline of the steps:
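Measured 50.33 h after dosing, this morphology endpoint uses rat primary cortical cultures labelled for betaIII-tubulin. Branch points are quantified by high-content imaging, with DMSO as negative control and baseline.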

A short description of assay [10]: CCTE_Mundy_HCI_hNP1_Casp3_7: CCTE's Caspase-Glo 3/7 Assay in human neuroprogenitor cells for Apoptosis, Mundy Lab (AID 2284240). An outline of the steps:
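Apoptosis is scored by activated caspase-3/7 luminescence in WA09-derived neural progenitor cells, measured 26.5 h after chemical dosing. Values represent gain of signal relative to DMSO vehicle.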

Assay [11] in a line: IUF_NPC2c_oligodendrocyte_migration_120hr: Leibniz Research Institute for Environmental Medicine (IUF) 120-hour Neural Progenitor Cell Migration Assay for Oligodendrocyte Migration (NPC2c) (AID 2284297).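 Also: O4-positive oligodendrocyte migration distance divided by radial glia migration distance.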 An outline of the steps: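 Exposure runs 5 days from differentiation onset at 37C, seven concentrations plus solvent control, DMSO at most 0.1%, applied to primary hNPC spheres on laminin. After fixation, O4 immunostaining gives oligodendrocyte distance from the sphere core, relative to radial glia migration.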

Assay [12] is described as follows: IUF_NPC2a_radial_glia_migration_120hr: Leibniz Research Institute for Environmental Medicine (IUF) 120-hour Neural Progenitor Cell Migration Assay for Radial Glia Migration (NPC2a) (AID 2284298). An outline of the steps: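 Migration distance in um, sphere core edge to migration-area edge, derived by nuclei-density algorithm from Hoechst images after 120 h compound exposure. Primary hNPC spheres differentiated on poly-D-lysine/laminin in N2 medium, 37C; medium half-replaced day 3.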

Assay [13] can be described thus: IUF_NPC2b_neuronal_migration_120hr: Leibniz Research Institute for Environmental Medicine (IUF) 120-hour Neural Progenitor Cell Migration Assay for Neuron Migration (NPC2b) (AID 2284300). Put shortly: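 TUBB3-positive neurons are imaged after 120 h of differentiation, and their mean distance from the sphere edge is normalised to radial glia migration. Single 0.3 mm fetal hNPC spheres on poly-D-lysine/laminin received 7 compound concentrations, ≤0.1% DMSO, refreshed at day 3.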

A short description of assay [14]: IUF_NPC3_neuronal_differentiation_120hr: Leibniz Research Institute for Environmental Medicine (IUF) 120-hour Neuronal Differentiation Assay (NPC3) (AID 2284301). Put shortly:
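Single 0.3 mm neurospheres from human fetal cortex were plated in differentiation medium containing test compound. Medium was half-replaced on day 3. After 120 h cells were fixed, immunostained and imaged, and neuronal fraction was scored against DMSO control.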

A short description of assay [15]: IUF_NPC4_neurite_length_120hr: Leibniz Research Institute for Environmental Medicine (IUF) 120-hour Neuronal Morphology Assay for Neurite Length (NPC4) (AID 2284302). An outline of the steps:
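Read-out is mean neurite length in µm of TUBB3-positive neurons, skeletonized from high-content fluorescence images after 120 h. Single 0.3 mm primary human neural progenitor spheres differentiated on poly-D-lysine/laminin under continuous compound exposure; DMSO was baseline.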

The nature of assay [16]: IUF_NPC5_oligodendrocyte_differentiation_120hr: Leibniz Research Institute for Environmental Medicine (IUF) 120-hour Oligodendrocyte Differentiation Assay (NPC5) (AID 2284304; active = hit-call score of the fitted dose curve at least 0.9, where 1 is the maximum;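 also: primary human fetal neural progenitor spheres plated to migrate and differentiate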). Put shortly: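 Oligodendrocyte differentiation scored as O4-positive cells, found by CNN image analysis, as percent of Hoechst-stained nuclei in the migration area. Scoring followed 5 days of exposure of plated hNPC neurospheres differentiating in DMEM/F12 N2 medium at 37C, with compound refreshed at day 3.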

Assay [17] can be described thus: IUF_NPC4_neurite_area_120hr: Leibniz Research Institute for Environmental Medicine (IUF) 120-hour Neuronal Morphology Assay for Neurite Area (NPC4) (AID 2284305; active = hit-call score of the fitted dose curve at least 0.9, where 1 is the maximum). Put shortly:
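Neurite area is read out as the mean pixel area, excluding nuclei, of skeletonized TUBB3-positive neurons imaged after 120 h. Primary human neural progenitor spheres differentiated on poly-D-lysine/laminin with compound present from day 0. Activity was referenced to DMSO controls.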

Assay [18] is described as follows: IUF_NPC2-5_cytotoxicity_72hr: Cytotoxicity Assessment at 72 hours in the Leibniz Research Institute for Environmental Medicine (IUF) Neural Progenitor Cell Migration and Differentiation Assay for Cytotoxicity (NPC2-5) (AID 2284306; active = hit-call score of the fitted dose curve at least 0.9, where 1 is the maximum;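 also: LDH release into supernatant measured by resorufin fluorescence marking membrane damage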). An outline of the steps:
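Membrane integrity loss was scored from fluorescence (RFU) of resorufin generated by LDH in culture supernatant, 72 h after dosing. Differentiating human progenitor spheres received seven serial compound concentrations alongside a solvent control.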

Assay [19] is described as follows: IUF_NPC2-5_cytotoxicity_120hr: Cytotoxicity Assessment at 120 hours in the Leibniz Research Institute for Environmental Medicine (IUF) Neural Progenitor Cell Migration and Differentiation Assay (NPC2-5) (AID 2284307; active = hit-call score of the fitted dose curve at least 0.9, where 1 is the maximum). An outline of the steps: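 Membrane-integrity loss measured as LDH activity in medium supernatant via resazurin-to-resorufin fluorescence after 120 h exposure. hNPC spheres from GW 16-19 fetal cortex differentiated on poly-D-lysine/laminin, 37C, medium half-refreshed day 3; seven concentrations, DMSO max 0.1%.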

A short description of assay [20]: IUF_NPC2-5_cell_number_120hr: Cell Number Assessment at 120 hours in the Leibniz Research Institute for Environmental Medicine (IUF) Neural Progenitor Cell Migration and Differentiation Assay (NPC2-5) (AID 2284308).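 Also: count of Hoechst-stained nuclei in migration zone around plated human neural progenitor spheres.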 Put shortly: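 Counting of all Hoechst-stained nuclei in the migration area at 120 h, versus DMSO control. Primary hNPC spheres differentiated on poly-D-lysine/laminin in N2 medium at 37C, dosed from day 0 (7 concentrations, DMSO ≤0.1%), half-refed day 3.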

Assay [21] is described as follows: IUF_NPC2-5_viability_120hr: Viability Assessment at 120 hours in the Leibniz Research Institute for Environmental Medicine (IUF) Neural Progenitor Cell Migration and Differentiation Assay (NPC2-5) (AID 2284312). An outline of the steps: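 Alamar blue resorufin fluorescence read after 5 days of differentiation, with compound present from day 0 and replenished at day 3. Primary hNPC spheres on laminin-coated plates, 37C; seven concentrations plus solvent control, fitted against DMSO.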

The nature of assay [22]: CCTE_Mundy_HCI_iCellGluta_NOG_NeuriteLength: CCTE's Neurite Outgrowth Assay in iCellGluta cells for Neurite Length, Mundy Lab (AID 2284318; active = hit-call score of the fitted dose curve at least 0.9, where 1 is the maximum). Put shortly:
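Automated high-content imaging of betaIII-tubulin (Alexa Fluor-488) and Hoechst-stained cells gave neurite length, normalized to the DMSO baseline.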

Assay [23] can be described thus: IUF_NPC1_cytotoxicity_72hr: Cytotoxicity Assessment at 72 hours in the Leibniz Research Institute for Environmental Medicine (IUF) Neural Progenitor Cell Proliferation Assay (NPC1) (AID 2284332; active = hit-call score of the fitted dose curve at least 0.9, where 1 is the maximum;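 also: rising LDH signal means more cytotoxicity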). Put shortly: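 Spheres of primary human neural progenitors are plated one per well on day 0 in growth-factor medium and dosed at once. After three days at 37C, supernatant LDH is measured fluorimetrically via resazurin reduction.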

Assay [24] is described as follows: CCTE_Mundy_HCI_iCellGluta_NOG_NeuriteCount: CCTE's Neurite Outgrowth Assay in iCellGluta cells for Neurite Count, Mundy Lab (AID 2284342; active = hit-call score of the fitted dose curve at least 0.9, where 1 is the maximum;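 also: chemical exposure about 48 hours starting 2 hours after plating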).

As usually defined, the AC50 is the concentration at which the activity in the assay is half-maximal. Take `COP(=O)(OC)SCN1C(=O)c2ccccc2C1=O`: the outcome in assay [1], in [2], in assay [3], in [4], in [5] and in assay [6] was inactive. For the same compound, the result in assay [7], in assay [8], in assay [9], in [10], in [11] and in assay [12] was inactive. Besides, the compound was classed as inactive in [13], in assay [14], in assay [15], in assay [16], in assay [17] and in assay [18]. In addition, the compound was classed as inactive in assay [19], in assay [20], in assay [21], in assay [23] and in assay [24]. Moreover, the AC50 in assay [22] is 50.5 µM (active).

(Values after PubChem BioAssay (EPA / NIEHS).)
